Results reported in PubChem BioAssay AID2284326 (EPA ToxCast).
Inconclusive results are not listed. Activity calls are given as the source filed them. How the source made its calls: active means hit-call score of the fitted dose curve at least 0.9, where 1 is the maximum; inconclusive means response in the unintended direction; inactive means score below 0.9.

Each compound was assayed on TPO (gene 7173) (assay: CCTE_GLTED_hTPO: CCTE's human Thyroperoxidase (hTPO) Inhibition Assay, Great Lakes Toxicology and Ecology Division (GLTED) Lab).
Description: CCTE_GLTED_hTPO is a cell-free, single-readout assay designed to test the inhibitory activity of chemicals toward human thyroperoxidase (TPO) protein. Uninhibited enzyme converts Amplex UltraRed to a fluorescent product. Measurements were taken 0.5 hour after chemical dosing in a 96-well plate. CCTE_GLTED_hTPO is the assay component measured from the CCTE_GLTED_hTPO assay. It is designed to make measurements of enzyme activity, a form of enzyme reporter, as detected with […] by Fluorescence technology.Data from the assay component CCTE_GLTED_hTPO was analyzed at the assay endpoint CCTE_GLTED_hTPO in the positive analysis fitting direction relative to DMSO as the negative control and baseline of activity. Using a type of enzyme reporter (the Amplex UltraRed assay), loss-of-signal activity can be used to understand decreased peroxidase activity in the presence of excess […]. To generalize the intended target to other relatable targets, this assay endpoint is annotated to the 'oxidoreductase' intended target family, where the subfamily is 'peroxidase'.
[…]
Cn1cc[nH]c1=S was tested, and the AC50 was 0.127 µM (active). In the case of O=C(Cl)C(F)(F)C(F)(F)C(F)(F)C(=O)Cl, the AC50 is reported as 150 µM (active). O=C(O)C(F)(OC(F)(F)C(F)(OC(F)(F)C(F)(F)C(F)(F)F)C(F)(F)F)C(F)(F)F (centres undefined) was tested, and the AC50 was 13.1 µM (active). With CN(C(=O)C(F)(F)C(F)(F)C(F)(F)F)[Si](C)(C)C the AC50 was 59.5 µM (active). With FC(F)(F)C(F)(F)C(F)(F)C(F)(F)C(F)(F)C(F)(F)C(F)(F)C(F)(F)CCS the AC50 was 50 µM (active). FC(F)(F)C(F)(F)C(F)(F)C(F)(F)C(F)(F)C(F)(F)CCS was tested, and the outcome was “inactive”. O=C(O)C(F)(F)C(F)(F)C(F)(F)C(F)(F)C(F)(F)C(F)(F)C(F)(F)C(F)(F)C(F)(F)C(F)F was tested, and the outcome was “inactive”. O=C(Cl)C(F)(F)C(F)(F)C(F)(F)C(F)(F)C(F)(F)C(F)(F)F was tested, and the AC50 was 48.3 µM (active). O=C(Cl)C(F)(F)C(F)(F)C(F)(F)C(F)(F)C(F)(F)C(F)(F)C(F)(F)C(F)(F)F was tested, and the outcome was “inactive”. O=C(O)C(F)(OC(F)(F)C(F)(OC(F)(F)C(F)(OC(F)(F)C(F)(F)C(F)(F)F)C(F)(F)F)C(F)(F)F)C(F)(F)F (centres undefined) was tested, and the AC50 was 0.0612 µM (active). For FC(F)=C(F)C(F)(F)C(F)(F)C(F)(F)C(F)(F)C(F)(F)C(F)(F)F, the AC50 was 30.9 µM (active). In the case of O=S(=O)(OCC(F)(F)F)C(F)(F)C(F)(F)C(F)(F)C(F)(F)F, the AC50 is reported as 42.2 µM (active). In the case of O=C(O)C(F)(F)C(F)(F)C(F)(F)C(F)(F)C(F)(F)C(F)(F)C(F)(F)C(F)(F)Cl, the AC50 is reported as 278 µM (active). O=S(=O)(Cl)C(F)(F)C(F)(F)C(F)(F)C(F)(F)C(F)(F)C(F)(F)C(F)(F)C(F)(F)F was tested, and the AC50 was 276 µM (active).
